From PubChem BioAssay (Tox21)
Where “and” joins values, the source holds several entries; their conditions need not be identical. Equal values may be shown once. Records with an inconclusive call do not appear. A call without a number means that no potency is given here. Some structures have more than one record in an assay (separate samples or runs), and their calls can disagree. Calls of active or inactive are those of the source. The call rests on the fitted dose curve; in most records, active means well fitted cell-killing curve with a large enough effect in the repeat runs; inconclusive means weak or mixed curves; inactive means no such curve, though single readings can be large or run the other way.

assay: qHTS assay for identifying genotoxic compounds that show differential cytotoxicity against isogenic chicken DT40 cell lines with known DNA damage response pathways - Rad54/Ku70 mutant cell line (AID 743015); conditions: DT40 Rad54/Ku70 mutant viability, CellTiter-Glo, 40 h; series mostly up to 66.8 µM; further: nearly all actives have a fitted effect of over 60% in size
Potency means the concentration at half of the fitted maximal effect.

Row | SMILES | Potency
1 | N#CC(C#N)=C(C#N)C#N | inactive
2 | O=C1NC(=O)C(=O)C(=O)N1 | inactive
3 | CON(C)C(=O)Nc1ccc(Cl)cc1 | inactive
4 | CCCCOC(=O)CCC(=O)OCCCC | inactive
5 | C1CCNCC1 | inactive
6 | O=C1c2ccccc2C(=O)N1SC(Cl)(Cl)Cl | 135 nM (active) and 154 nM (active)
7 | C[Si](Cn1cncn1)(c1ccc(F)cc1)c1ccc(F)cc1 | 8.92 µM (active) and 9.69 µM (active)
8 | FC(Cl)(Cl)C(F)(Cl)Cl | inactive
9 | CCCCC(CC)COC(=O)c1c(Br)c(Br)c(Br)c(Br)c1C(=O)OCC(CC)CCCC (stereo unspecified) | inactive
10 | COc1ccccc1N1CCNCC1 | inactive
11 | O=C(Cc1ccccc1)c1ccccc1 | inactive
12 | CCCBr | inactive
13 | CCc1ccccc1N | inactive
14 | COc1cc(CC(C)N)c(OC)cc1Br (stereo unspecified) | 15.9 µM (active)
15 | C[N+]1(CCC(C(N)=O)(c2ccccc2)c2ccccc2)CCCCC1 | inactive
16 | CCCCC1C(=O)NC(=O)N(C2CCCCC2)C1=O (stereo unspecified) | inactive
17 | O=C([O-])c1ccccn1.O=C([O-])c1ccccn1.O=C([O-])c1ccccn1.[Cr+3] | inactive
18 | C[C@H]1O[C@H](OC2[C@@H](O)[C@@H](O)C(O)[C@H](O)[C@H]2O)[C@@H](N)C[C@@H]1N=C(N)C(=O)O (stereo partly specified) | inactive
19 | CC(C)(c1ccccc1)c1cc(-n2nc3ccccc3n2)c(O)c(C(C)(C)c2ccccc2)c1 | inactive

Row | SMILES | Potency
20 | CCCC[P+](CC)(CCCC)CCCC (tested in a mixture with another compound) | 12.3 µM (active)
21 | NNCCO | inactive
22 | CCC[N+](CCC)(CCC)CCC | inactive
23 | CC(O)CN1CCN(CC(=O)[O-])CCN(CC(=O)[O-])CCN(CC(=O)[O-])CC1.[Gd+3] (stereo unspecified) | inactive
24 | c1ccc2sc(SNC3CCCCC3)nc2c1 | inactive and 54.5 µM (active)
25 | CC(C)(C)c1ccc(CCOc2ncnc3ccccc23)cc1 | inactive
26 | O=[N+]([O-])O[C@H]1CO[C@H]2[C@@H]1OC[C@H]2O[N+](=O)[O-] | inactive
27 | CC(C)CCON=O | inactive
28 | CC(C)(C)NCC(O)c1ccccc1Cl (stereo unspecified) | inactive
29 | CCC(C)Cl (stereo unspecified) | inactive
30 | CCCCCl | inactive
31 | O=C(O)C(Cl)(Cl)Br | inactive
32 | COC(=O)Cc1ccccc1 | inactive
33 | OC[P+](CO)(CO)CO | inactive
34 | O=C(O)c1cc(Cl)ccc1Cl | inactive
35 | CC(C)(C)OOC(C)(C)CCC(C)(C)OOC(C)(C)C | inactive
36 | CCCCC#N | inactive
37 | C[N+](C)(C)CCOC(=O)C(O)(c1ccccc1)c1ccccc1 | inactive
38 | CN(C)c1ccc(N=O)cc1 | 1.37 µM (active) and 1.72 µM (active)

assay: qHTS assay to identify small molecule antagonists of the androgen receptor (AR) signaling pathway - cell viability counter screen (AID 743033; further: nearly all actives have a fitted effect of over 45% in size); conditions: AR-bla HEK293 viability, CellTiter-Glo luminescence, 16 h; series mostly up to 58.5 µM

Row | SMILES | Potency
39 | N#CC(C#N)=C(C#N)C#N | inactive
40 | O=C1NC(=O)C(=O)C(=O)N1 | inactive
41 | CON(C)C(=O)Nc1ccc(Cl)cc1 | inactive
42 | CCCCOC(=O)CCC(=O)OCCCC | inactive
43 | C1CCNCC1 | inactive
44 | O=C1c2ccccc2C(=O)N1SC(Cl)(Cl)Cl | 2.71 µM (active) and 3.09 µM (active)
45 | C[Si](Cn1cncn1)(c1ccc(F)cc1)c1ccc(F)cc1 | 14.3 µM (active)
46 | FC(Cl)(Cl)C(F)(Cl)Cl | inactive
47 | CCCCC(CC)COC(=O)c1c(Br)c(Br)c(Br)c(Br)c1C(=O)OCC(CC)CCCC (stereo unspecified) | inactive
48 | COc1ccccc1N1CCNCC1 | inactive
49 | O=C(Cc1ccccc1)c1ccccc1 | inactive
50 | CCCBr | inactive
51 | CCc1ccccc1N | inactive
52 | COc1cc(CC(C)N)c(OC)cc1Br (stereo unspecified) | inactive
53 | C[N+]1(CCC(C(N)=O)(c2ccccc2)c2ccccc2)CCCCC1 | inactive
54 | CCCCC1C(=O)NC(=O)N(C2CCCCC2)C1=O (stereo unspecified) | inactive
55 | O=C([O-])c1ccccn1.O=C([O-])c1ccccn1.O=C([O-])c1ccccn1.[Cr+3] | inactive
56 | C[C@H]1O[C@H](OC2[C@@H](O)[C@@H](O)C(O)[C@H](O)[C@H]2O)[C@@H](N)C[C@@H]1N=C(N)C(=O)O (stereo partly specified) | inactive
57 | CC(C)(c1ccccc1)c1cc(-n2nc3ccccc3n2)c(O)c(C(C)(C)c2ccccc2)c1 | inactive

Row | SMILES | Potency
58 | CCCC[P+](CC)(CCCC)CCCC (tested in a mixture with another compound) | inactive
59 | NNCCO | inactive
60 | CCC[N+](CCC)(CCC)CCC | inactive
61 | CC(O)CN1CCN(CC(=O)[O-])CCN(CC(=O)[O-])CCN(CC(=O)[O-])CC1.[Gd+3] (stereo unspecified) | inactive
62 | c1ccc2sc(SNC3CCCCC3)nc2c1 | inactive
63 | CC(C)(C)c1ccc(CCOc2ncnc3ccccc23)cc1 | inactive
64 | O=[N+]([O-])O[C@H]1CO[C@H]2[C@@H]1OC[C@H]2O[N+](=O)[O-] | inactive
65 | CC(C)CCON=O | inactive
66 | CC(C)(C)NCC(O)c1ccccc1Cl (stereo unspecified) | inactive
67 | CCC(C)Cl (stereo unspecified) | inactive
68 | CCCCCl | inactive
69 | O=C(O)C(Cl)(Cl)Br | inactive
70 | COC(=O)Cc1ccccc1 | inactive
71 | OC[P+](CO)(CO)CO | inactive
72 | O=C(O)c1cc(Cl)ccc1Cl | inactive
73 | CC(C)(C)OOC(C)(C)CCC(C)(C)OOC(C)(C)C | inactive
74 | CCCCC#N | inactive
75 | C[N+](C)(C)CCOC(=O)C(O)(c1ccccc1)c1ccccc1 | inactive
76 | CN(C)c1ccc(N=O)cc1 | 12.3 µM (active) and 43.6 µM (active)
